PubChem BioAssay (NCI)
About 83,000 compounds went through this panel and 20% of them were active in at least one assay; those are over-represented in the sample as a whole.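 Activity criterion: percent growth below 10, measured after cells in 96-well plates were exposed to a single compound concentration for 48 hours.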 The source made the active and inactive calls.

These compounds were tested on MDA-MB-468 breast (assay: NCI-60 one-dose screen, 48 h (100 = growth as untreated, 0 = no growth, -100 = all killed)). Settings: 10 µM unless noted.
In the case of `COc1cc2cc(Oc3ccc(NC(=O)Nc4cccc(C(F)(F)F)c4)cc3)c(C)nc2cc1OCCN1CCCCC1`, the growth was -68.7% (active).
With `O=C1Nc2ccccc2/C1=C/c1cccn1CCCCCCn1c2ccccc2c(=O)c2ccccc21` the growth was 8.47% (active).
With `Oc1cc2ccccc2c(-c2c(O)c(O)cc3ccccc23)c1O` the growth was 26.6% (inactive).
For `O=c1c2ccccc2oc2ccc(OCCCCCN3CCCCCC3)cc12`, the growth was 49.8% (inactive).
In the case of `COc1cc(OC)c(/C=C/S(=O)(=O)Cc2ccc(OC)c(NCC(=O)NO)c2)c(OC)c1`, the growth was 39.5% (inactive).
`COc1cc(C(=O)c2cc3c(cc2C)OCO3)cc(OC)c1OC` was tested, and the growth was 27.6% (inactive).
With `c1cc(N2CCCC2)c2nc(-c3[nH]ncc3Nc3ncnc4[nH]ccc34)[nH]c2c1` the growth was -76.2% (active).
In the case of `Cc1ncc(C(=O)Nc2ccc(CN3CCN(C)CC3)c(C(F)(F)F)c2)cc1C#Cc1cnc(NC2CC2)c2ncccc12`, the growth was 32% (inactive).
`CN(C)CCNc1nc2ccccc2c2c(=O)c3cc(F)ccc3sc12` was tested, and the growth was -28.1% (active).
For `CCOC(=O)c1cnc2ccc(Br)cc2c1Nc1cccc(S(=O)(=O)NC)c1`, the growth was 90.8% (inactive).
For `O=[N+]([O-])c1ccc(N/N=C/c2c(O)ccc3ccccc23)nc1`, the growth was 36.9% (inactive).
For `CC(/C=C/c1ccccc1)=N/NC(=O)c1ccncc1`, the growth was 98.8% (inactive).
`COc1ccc(C(=O)C(CN(C)C)c2ccc(OC)cc2)cc1` (stereo not given) was tested, and the growth was 14.2% (inactive).
`CN(C)c1ccc(/C=N/N=C(N)N)cc1` was tested, and the growth was 33% (inactive).
With `COC1=CC(c2ccc[nH]2)=N/C1=C\c1[nH]c(C)c(C)c1CCC(=O)OCc1ccccc1` the growth was 15.6% (inactive).
